# Reference: PubChem BioAssay (NCI)
# Compounds without any hit were thinned out: in the full panel of roughly 83,000, 20% have a hit.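 Growth was measured after 48 h exposure to one concentration of compound in 96-well plates. Values under 10 count as active.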 Calls of active or inactive are those of the source.
# Key:
# Test in all cases: NCI-60 one-dose screen, 48 h (100 = growth as untreated, 0 = no growth, -100 = all killed)
# Details in all cases: 10 µM unless noted
# SK-MEL-2 melanoma = system: SK-MEL-2 melanoma
# EKVX NSCLC = system: EKVX NSCLC
# SN12C renal = system: SN12C renal
# UO-31 renal = system: UO-31 renal
# TK-10 renal = system: TK-10 renal
# ACHN renal = system: ACHN renal
# A498 renal = system: A498 renal
# CCRF-CEM leukemia = system: CCRF-CEM leukemia
# MOLT-4 leukemia = system: MOLT-4 leukemia
# CAKI-1 renal = system: CAKI-1 renal
SMILES,growth (SK-MEL-2 melanoma),growth (EKVX NSCLC),growth (SN12C renal),growth (UO-31 renal),growth (TK-10 renal),growth (ACHN renal),growth (A498 renal),growth (CCRF-CEM leukemia),growth (MOLT-4 leukemia),growth (CAKI-1 renal)
O=C1Cc2c([nH]c3ccc([N+](=O)[O-])cc23)-c2ccccc2N1,-21.5% (active),17.1% (inactive),44.1% (inactive),4.74% (active),12% (inactive),11.5% (inactive),-5.07% (active),1.61% (active),2.18% (active),
C=C(C)[C@@H]1CC[C@]2(C)[C@H](CC=C3[C@@H]4C[C@](C)(C(=O)N5CCN(C)CC5)CC[C@]4(C)CC[C@]32C)[C@@]1(C)CCC#N,76.4% (inactive),85.6% (inactive),75.2% (inactive),66.1% (inactive),75.8% (inactive),80.4% (inactive),97% (inactive),34.1% (inactive),32.1% (inactive),63% (inactive)
O=C(NCCNC(=O)c1cc(S(=O)(=O)NCCc2ccccc2)c(O)c(O)c1O)c1cc(S(=O)(=O)NCCc2ccccc2)c(O)c(O)c1O,63% (inactive),49.9% (inactive),52.3% (inactive),46.5% (inactive),96.6% (inactive),68.6% (inactive),87.3% (inactive),45% (inactive),56.6% (inactive),
Fc1cc(-c2nnc3sc(-c4ccc(Cl)cc4)nn23)c(Cl)cc1Cl,95.7% (inactive),96.2% (inactive),103% (inactive),78.1% (inactive),99.9% (inactive),101% (inactive),97.8% (inactive),-75.3% (active),60.6% (inactive),
CN(C)c1ccc(/C=N/Nc2nnc3n2N=C(c2ccc(Cl)cc2)CS3)cc1,97.5% (inactive),89% (inactive),95% (inactive),74.9% (inactive),92.9% (inactive),99.5% (inactive),85.6% (inactive),86.8% (inactive),66.6% (inactive),
CC(=O)c1nn(-c2ccccc2)/c(=N\N=C\c2coc3ccc(F)cc3c2=O)s1,107% (inactive),81.6% (inactive),97.6% (inactive),69.6% (inactive),163% (inactive),94% (inactive),125% (inactive),97.2% (inactive),100% (inactive),
Clc1ccc2c(c1)-c1ccccc1C1=NCCN12,-0.581% (active),51.5% (inactive),29.1% (inactive),10.8% (inactive),20.1% (inactive),14.1% (inactive),10.3% (inactive),28.4% (inactive),17.1% (inactive),
COc1cccc2nc(Nc3cccc(NC(=O)c4ccc(N5CCN(C)CC5)c(C(F)(F)F)c4)c3)ccc12,77.4% (inactive),66.7% (inactive),45.7% (inactive),22.1% (inactive),51.1% (inactive),26.8% (inactive),64.4% (inactive),12.5% (inactive),-16.6% (active),
CCCCNCCC(O)c1cc2ccc(C(F)(F)F)cc2c2cc(C(F)(F)F)ccc12 (stereo not drawn),-70.1% (active),-54% (active),-75.2% (active),-88.8% (active),-91.8% (active),-82.8% (active),-6.76% (active),-45.5% (active),-58.8% (active),
SCc1ccc(CS)cc1,108% (inactive),104% (inactive),100% (inactive),85.6% (inactive),115% (inactive),102% (inactive),,98% (inactive),,
CCN(CC)CCC(CNc1ccnc2cc(Cl)ccc12)c1ccc(O)cc1 (stereo not drawn),119% (inactive),99.4% (inactive),99.1% (inactive),77.4% (inactive),90.2% (inactive),98.5% (inactive),37.7% (inactive),46% (inactive),48.3% (inactive),
